Experimental data published in PubChem BioAssay (NCATS).
Several values for one entry are separate records, joined by “and”; a condition that tells them apart may be missing. Equal entries are not always repeated. Results filed as inconclusive are left out. Unmarked numbers belong to inactive results. Activity calls are given as the source filed them. The call rests on the fitted dose curve; in most records, active means well fitted inhibition curve with a large enough effect; inconclusive means small, poorly fitted or top-dose-only effect; inactive means flat fitted curve, though single readings scatter.

System: KB-3-1
Assay: Cytotoxic Profiling of Annotated Libraries Using Quantitative High-Throughput Screening (AID 1296008); further: nearly all actives have a fitted effect of over 60% in size
Conditions: Five cell lines viability, CellTiter-Glo ATP luminescence, 48-72 h; max response: hits give low values
In short: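 Compounds were pin-transferred onto cells and incubated 48 or 72 hr at 37 degree Celsius, 95% humidity. CellTiter-Glo was added, plates sat 10 min at room temperature, then ATP-coupled luminescence was imaged as the viability read-out.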
On the % scale 0 is the no-effect control and ±100 the full control effect; potency means the concentration at half of the fitted maximal effect.

| SMILES | max response | Potency |
| --- | --- | --- |
| Cc1c(N)nc(C(CC(N)=O)NCC(N)C(N)=O)nc1C(=O)NC(C(=O)NC(C)C(O)C(C)C(=O)NC(C(=O)NCCc1nc(-c2nc(C(=O)NCCCN[C@@H](C)c3ccccc3)cs2)cs1)C(C)O)C(O[C@@H]1O[C@@H](CO)[C@@H](O)[C@H](O)[C@@H]1O[C@H]1O[C@H](CO)[C@@H](O)[C@H](OC(N)=O)[C@@H]1O)c1cnc[nH]1 (some centres undefined) | -0.767% |  |
| O=c1[nH]cnc2[nH]cc(CN3CCCCC3)c12 | -7.83% |  |
| CCC(CN)CC(C)CCNCC(O)CNCC(C)CC(CC)CN (centres undefined) | -5.63% |  |
| Nc1c(CC(=O)O)cccc1C(=O)c1ccccc1 | -7.36% and -8.46% |  |
| CC(=O)[C@@]1(O)CC[C@H]2[C@@H]3C=C(Cl)C4=CC(=O)CC[C@]4(C)[C@H]3CC[C@@]21C | -17.5% |  |
| CSCC[C@H](NC(=O)[C@H](Cc1ccc(OS(=O)(=O)O)cc1)NC(=O)[C@@H](N)CC(=O)O)C(=O)NCC(=O)N[C@@H](Cc1c[nH]c2ccccc12)C(=O)N[C@@H](CCSC)C(=O)N[C@@H](CC(=O)O)C(=O)N[C@@H](Cc1ccccc1)C(N)=O | -5.26% and -10.7% |  |
| O=C(O)c1ccccc1[O-].O=C(O)c1ccccc1[O-].[Zn+2] | -8.24% |  |
| CCN(CC)c1ccc(C(=C2C=CC(=[N+](CC)CC)C=C2)c2ccccc2)cc1 |  | 1.3 µM (active) |
| CC(=O)CC(=O)Nc1ccc(Cl)c(C(F)(F)F)c1 |  | 23.1 µM (active) |
| CC(C)(S)C(=O)N[C@@H](CS)C(=O)O | -0.209% and -15.2% |  |
| CCC(=O)OCC(=O)[C@@]1(OC(=O)CC)[C@@H](C)C[C@H]2[C@@H]3CCC4=CC(=O)C=C[C@]4(C)[C@@]3(Cl)[C@@H](O)C[C@@]21C | -12.3% |  |
| CS(=O)(=O)NC(=O)CCC/C=C\C[C@H]1C(=O)C[C@@H](O)[C@@H]1/C=C/[C@H](O)COc1ccccc1 | -12.3% |  |
| CN1CCN(C2=Nc3ccccc3Cc3ccccc32)CC1 | 2.98% |  |
| NCCCNCCCCNC(=O)C(O)NC(=O)CCCCCCN=C(N)N (centres undefined) | -11.3% |  |
| O=S(O)CO | -16% |  |
| NCCCC[C@H](NC(=O)[C@@H]1CCCN1C(=O)[C@@H]1CSSC[C@H](N)C(=O)N[C@@H](Cc2ccc(O)cc2)C(=O)N[C@@H](Cc2ccccc2)C(=O)N[C@@H](CCC(N)=O)C(=O)N[C@@H](CC(N)=O)C(=O)N1)C(=O)NCC(N)=O | 0.366% and -14.6% |  |
| CC#CCC(C)[C@H](O)/C=C/[C@@H]1[C@H]2C/C(=C/CCCC(=O)O)C[C@H]2C[C@H]1O (some centres undefined) | -19% |  |
| O=C(Nc1nnc(-c2ccc3c(c2)OCCO3)o1)C1CCCCC1 | 6.45% |  |
| CC#CCC(C)[C@H](O)/C=C/[C@@H]1[C@H]2c3cccc(CCCC(=O)O)c3O[C@H]2C[C@H]1O (some centres undefined) | -28.3% |  |
| C/C(=C(\CCOC(=O)c1ccccc1)SS/C(CCOC(=O)c1ccccc1)=C(/C)N(C=O)Cc1cnc(C)nc1N)N(C=O)Cc1cnc(C)nc1N | -12.4% |  |
| C[C@H]1C[C@H]2[C@@H]3CCC4=CC(=O)C=C[C@]4(C)[C@@]3(F)[C@@H](O)C[C@]2(C)[C@@]1(O)C(=O)CCl | -8.19% |  |
| CO[C@H]1[C@@H](O)[C@H](N)[C@@H](O[C@H]2O[C@H]([C@H](C)N)CC[C@H]2N)[C@H](O)[C@@H]1N(C)C(=O)CN | -19.3% |  |
| Nc1ncnc(Nc2ccc(Cl)cc2)n1 | -7.22% |  |
| COc1cc2[nH]c(C)c(CCN3CCN(c4ccccc4)CC3)c2cc1OC | -9.43% |  |
| COC(=O)C1=C(C)NC(C)=C(C(=O)O[C@H]2CCN(Cc3ccccc3)C2)[C@H]1c1cccc([N+](=O)[O-])c1 | -25.4% |  |
| O=C[C@H](O)[C@@H](O)[C@H](O)[C@H](O)CO | -5.79% |  |
| N[C@@H](C(=O)N[C@H]1C(=O)N2C(C(=O)O)=C(Cl)CC[C@H]12)c1ccccc1 | -8.22% |  |
| O=C(c1ccccc1)c1c(O)cc(O)cc1O[C@@H]1O[C@H](CO)[C@@H](O)[C@H](O)[C@H]1O | 2.63% |  |
| CCCCCC(O)/C=C/C=O (centres undefined) | -19% |  |
